The list is not random: actives were taken first. Their share in the collection is about 9.3%.
NADH coupling: blocks coupling enzymes of NAD/NADH assays | 65,000 tested, 0.02% active | coupled PK/LDH NADH assays, four targets | IC50, µM (series often up to 10 µM) | AID 774;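 active = single-dose screening hits from any of four coupled enzyme assays that gave an IC50 when retested across doses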;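 also: the DPM-DC format reads NADH fluorescence rather than 340 nm absorbance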
Fluor 339 460: intrinsic fluorescence of library compounds, ex339/em460 – biochemical, MLSMR library, data from DPM-DC assay, artefact control, profiling panel; fluorescence fold increase at 10 µM; compound autofluorescence, ex339/em460 nm, NADH buffer; stronger effect = higher value; 1 = no-compound wells, NADH background; AID 709; 65,000 tested, 5.5% active;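 active = at 10 µM, mean starting fluorescence two-fold or more over control wells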;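 also: signal is the first read of a kinetic run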
M1 antagonist: blocks the rat M1 muscarinic receptor response to acetylcholine. AID 628. 64,000 tested, 3.4% active. P08482. CHO-M1 cells, Fluo-4 calcium, ACh EC80 antagonist mode; stronger effect = lower value. B-score at 10 µM;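 active = calcium fluorescence response, raw or row-and-column corrected B-score, differing from the plate sample mean either way at a set confidence level, mostly lower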
Target sequence (P08482 whole entry, looked up): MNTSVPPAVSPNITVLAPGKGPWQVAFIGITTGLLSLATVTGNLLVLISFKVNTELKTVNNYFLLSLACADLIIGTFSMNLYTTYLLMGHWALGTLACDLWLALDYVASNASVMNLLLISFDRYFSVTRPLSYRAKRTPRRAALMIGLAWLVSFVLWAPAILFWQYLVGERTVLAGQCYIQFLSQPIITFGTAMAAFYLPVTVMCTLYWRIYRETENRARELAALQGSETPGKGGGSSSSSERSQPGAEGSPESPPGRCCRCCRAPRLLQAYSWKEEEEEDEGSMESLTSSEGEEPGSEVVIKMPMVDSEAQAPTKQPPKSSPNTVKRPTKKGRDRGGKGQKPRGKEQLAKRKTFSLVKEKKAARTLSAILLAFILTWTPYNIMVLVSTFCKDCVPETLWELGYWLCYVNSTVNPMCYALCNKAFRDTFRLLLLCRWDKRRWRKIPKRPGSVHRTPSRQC
mHtt clearance: compounds clearing mutant huntingtin protein; 47,000 tested, 0.42% active; inhibition, % at 1.5 µM; HeLa Exon1htt(103Q)mCFP, aggregate imaging; zero = plate's median compound well;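 active = inhibition of aggregate fluorescence above about 70%, also judged a hit by eye on the cell image, limit read from the data, passing the limit was not always enough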;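 also: cells exposed to compound for three days before fixation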
M1 agonist: activates the M1 muscarinic receptor. CHO-M1 cells, Fluo-4 calcium fluorescence, agonist mode; stronger effect = higher value. B-score at 10 µM. 64,000 tested, 3% active. AID 626;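 active = fluorescence rise, raw or as B-score row- and column-corrected plate score, outside the 99.7% band of its plate's samples, either direction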
Abs 340nm: compounds absorbing at 340 nm; fold change at 10 µM; 65,000 tested, under 10 active; AID 708; compound absorbance at 340 nm, fold over control;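 active = at 10 µM dose, initial 340 nm absorbance at least 2 fold that of control wells; inactive = change under 2 fold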;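 also: initial absorbance extrapolated from kinetic A340 decline of NADH oxidation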
Large screens that a line does not name were inactive.

Cc1cccc(NC(=O)Cn2c(=O)oc3ccccc32)c1	none
COc1ccc2[nH]c(C(=O)O)c(NS(=O)(=O)c3ccc(OC)c(OC)c3)c2c1	Fluor 339 460 2.2
COC(=O)C(C)Sc1nc2c(c(=O)[nH]c(=O)n2C)n1CCC(C)C (configuration not stated)	none (no result: mHtt clearance)
COCCn1c(C2CCCCC2)nc2sc3ccccc3c(=O)c2c1=O	none
COC(=O)C1=CNC=C(C(=O)OC)C1c1ccc(Cl)cc1	Fluor 339 460 3.8
Cc1ccc(N=c2oc3cc(O)ccc3cc2C(N)=O)cc1	Fluor 339 460 2.2 (no result: mHtt clearance)
CC(C)C1N=C2c3ccccc3N=C(SCC#N)N2C1=O (configuration not stated)	Fluor 339 460 2.6 (no result: mHtt clearance)
C=CCn1c(=O)c(C#N)cc2c(=O)n3ccccc3nc21	Fluor 339 460 4.8
COc1ccc(-c2nnc(N(C)C(=O)C3CCCO3)s2)cc1 (configuration not stated)	none (no result: NADH coupling, Fluor 339 460, M1 antagonist, M1 agonist, Abs 340nm)
Cc1ccc(S(=O)(=O)N2CCC(C(=O)Nc3ccccc3N3CCCCC3)CC2)cc1	none (no result: mHtt clearance)
CCc1cc(-c2n[nH]c(C)c2-c2nc3ccccc3n2C)c(O)c(CN2CCN(C)CC2)c1O	none (no result: mHtt clearance)
CCCn1c(CCC(=O)O)ccc1-c1ccc(OC)cc1	Fluor 339 460 3.5
COC(=O)c1ccc(Cl)c(NC(=O)CN(c2ccc3c(c2)OCO3)S(C)(=O)=O)c1	none (no result: mHtt clearance)
O=C(O)CNc1nc(Cl)ccc1[N+](=O)[O-]	none (no result: NADH coupling, Fluor 339 460, M1 antagonist, M1 agonist, Abs 340nm)
Cc1ccc2nc3c(cc(C(=O)NCC4CCCO4)c(=N)n3CCCOC(C)C)c(=O)n2c1 (configuration not stated)	Fluor 339 460 3.7
O=C(CN(Cc1ccco1)C(=O)CNS(=O)(=O)c1ccccc1)NCc1ccccc1	none (no result: M1 antagonist, mHtt clearance, M1 agonist)
C=CCOc1ccccc1/C=c1\sc2nc(-c3oc4ccccc4c3C)nn2c1=O	M1 agonist 5.2
Cc1cc(Nc2c(C)n(C)n(-c3ccccc3)c2=O)n2c(nc3ccccc32)c1C#N	none (no result: NADH coupling, Fluor 339 460, M1 antagonist, M1 agonist, Abs 340nm)
CCOC(=O)c1[nH]c2ccc(OC)cc2c1NC(C)=O	Fluor 339 460 3.5
COc1cc2cc(CN(CCN3CCCC3)C(=O)Nc3ccc(F)cc3)c(=O)[nH]c2cc1OC	Fluor 339 460 3.1
Cc1cc(C)n(C(=O)CN2C(=O)c3ccccc3C2=O)n1	none
COc1cc2c(cc1NC(=O)CSc1nnnn1-c1ccccc1)oc1ccccc12	Fluor 339 460 2.2 (no result: mHtt clearance)
CC(C)(Oc1ccc(Cl)cc1)C(=O)Nc1ccc2oc(-c3ccncc3)nc2c1	Fluor 339 460 3.4
CNc1nnc(-c2cccc(N(C)C)c2)s1	Fluor 339 460 2.9
CC(C)(C)NC(=O)C1CCCN(S(=O)(=O)c2cccc3cccnc23)C1 (configuration not stated)	none (no result: mHtt clearance)
CCN(CC)CCCNc1cc2n(c(=O)n1)CCc1cc(OC)c(OC)cc1-2	Fluor 339 460 4
Cc1cc(NCCCN2CCOCC2)n2c(nc3ccccc32)c1C#N	Fluor 339 460 5
CC(C)(C)CC(=O)N1CCC(c2nc3c(nnn3Cc3c(F)cccc3Cl)c(=O)[nH]2)CC1	none (no result: mHtt clearance)
CC(C)(C)/C(O)=C(/C#N)c1nc2ccccc2[nH]1	none (no result: mHtt clearance)
CC1(CCc2ccc3c(c2)OCO3)NC(=O)c2ccccc2N1 (configuration not stated)	Fluor 339 460 3.8
CCOC(=O)Nc1nnc(-c2ccc(OC)c(OC)c2)s1	Fluor 339 460 3.71
CC1Cn2c(nnc2-c2ccccc2O)S1 (configuration not stated)	none (no result: mHtt clearance)
Cc1nn(-c2ccccc2)c2sc(C(=O)N3CCOCC3)cc12	none
CCC1C(=O)n2nc(-c3ccccc3)cc2N=C1C (configuration not stated)	Fluor 339 460 2
O=C(Nc1sc2c(c1C(=O)NC1CCCCC1)CCC2)c1ccco1	Fluor 339 460 3.57 (no result: mHtt clearance)
Cc1cccc(N2CCN(C(=O)n3ccnc3)CC2)c1C	none (no result: mHtt clearance)
O=C1CC(N2CCN(C3CCc4ccccc4C3)CC2)C(=O)N1c1ccccc1 (configuration not stated)	none (no result: mHtt clearance)
CC1CC(C)CN(C(=O)c2ccc3c(c2)N(Cc2ccccc2)CCS3)C1 (configuration not stated)	none (no result: NADH coupling, Fluor 339 460, M1 antagonist, M1 agonist, Abs 340nm)
Cn1c(/C=N/n2cnnc2)nc2ccccc21	Fluor 339 460 2.5
COC(=O)Nc1nnc(CCc2ccccc2)s1	none (no result: mHtt clearance)
N#Cc1ccc(CSc2nnc(COc3ccccc3)n2-c2ccccc2)cc1	none (no result: NADH coupling, Fluor 339 460, M1 antagonist, M1 agonist, Abs 340nm)
CCOc1cc(N2CCOCC2)c(OCC)cc1NC(=O)c1nc2nccc(C)n2n1	M1 agonist 4.86 (no result: mHtt clearance)
COC(=O)CC(=O)CSc1nc2c(cc1C#N)CCC2	Fluor 339 460 3.8
N=C1C(c2nc3ccccc3c(=O)[nH]2)=C(O)CN1CCc1ccccc1	none (no result: mHtt clearance)
Cc1csc2ncc(C(=O)NCc3ccc4c(c3)OCO4)c(=O)n12	none (no result: mHtt clearance)
COc1cc2c(C#N)c(N3CCCCC3)nc(N)c2c(N)n1	Fluor 339 460 5.1 (no result: mHtt clearance)
CCCCCC#CCC#CCC#CCC#CCCCC(=O)O	none (no result: mHtt clearance)
CCCC(=O)Nc1ccc2oc(-c3ccncc3)nc2c1	Fluor 339 460 3.63 (no result: mHtt clearance)
CCOC(=O)N1CCN(C(=O)C(NC(=O)c2ccc(CC)cc2)C(C)C)CC1 (configuration not stated)	none
COc1cc2c(cc1OC)-c1cc(N3CCCc4ccccc43)nc(=O)n1CC2	none
CCC1(C)Nc2ccccc2C(=O)N1O (configuration not stated)	none (no result: mHtt clearance)
Cc1ccc2oc(-c3ccc(NC(=O)c4cccnc4)cc3)nc2c1	Fluor 339 460 2.09 (no result: mHtt clearance)
N#Cc1ccccc1NC(=O)c1ccc(-c2ccccc2Cl)o1	none
CC(=O)c1c(N2CCN(C)CC2)[nH]c(-c2ccccc2)nc1=S	none (no result: NADH coupling, Fluor 339 460, M1 antagonist, M1 agonist, Abs 340nm)
COc1ccc2nc(NCCCNC(=O)c3cc(OC)c(OC)c(OC)c3)c(C#N)cc2c1	Fluor 339 460 3.1, M1 agonist 15
Cc1cc(OC(=O)CNC(=O)OC(C)(C)C)c2c(C)cc(=O)oc2c1	none
CCOC(=O)CCSc1nnc(-c2cccnc2)n1-c1ccccc1OC	none (no result: mHtt clearance)
O=c1c(O)c(-c2ccc3c(c2)OCO3)oc2ccccc12	Fluor 339 460 3
O=C1CSC(c2cn(-c3ccccc3)nc2-c2cc3ccccc3oc2=O)N1Cc1ccco1 (configuration not stated)	Fluor 339 460 5.02
CCOC(=O)C1CCCN(S(=O)(=O)c2cc(OCC(N)=O)c(C)cc2Cl)C1 (configuration not stated)	mHtt clearance 71
CCOc1cccc2cc(-c3nnc(NCc4ccco4)s3)c(=O)oc12	Fluor 339 460 2.2
COC(=O)c1ccccc1S(=O)(=O)N(Cc1ccco1)Cc1cc2cc(OC)ccc2[nH]c1=O	Fluor 339 460 2.1, M1 agonist 7.7
CCCn1nnc(NC(=O)COc2ccc(C3CCCCC3)cc2)n1	none
COC(=O)c1ccc(C(=O)OC)c(NS(C)(=O)=O)c1	none
c1ccc(CN2CCC3(CC2)Nc2ccccc2CO3)cc1	M1 antagonist -2.8, M1 agonist 17
Cc1nc2c(c(=O)n1Cc1ccccc1Cl)c1nc3ccccc3nc1n2Cc1ccco1	Fluor 339 460 2.33 (no result: mHtt clearance)
